The assay can be described thus: small-molecule binders of probe aNOTCH2, primary screen, biochemical, small-molecule microarray, 635/667 nm fluorescence (AID 1121).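 Further: score merges feature fluorescence read at 667 nm with its signal to noise.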 To be noted: higher = more signal.
Turning to `CN1C(=O)C2C=CC(C(O)C#Cc3ccccc3)N(Nc3ccccc3)C2C1=O` (stereo not drawn), the composite z-score turned out to be 0.0363. `CN(C)c1ccc(C(O)C2C=CC3C(=O)N(c4ccccc4)C(=O)C3N2Nc2ccc([N+](=O)[O-])cc2)cc1` (stereo not drawn) gave a composite z-score of -0.133. Compound `CN(C)C(=O)[C@@]1(Cc2ccccc2CN=[N+]=[N-])N=C(c2ccc(OCCCO)cc2)O[C@H]1c1ccccc1CN=[N+]=[N-]` had a composite z-score of 0.202. With `O=C1OCC=C[C@H]2OC34C=CCN(Cn5nnc6ccccc65)C(=O)[C@H]3N(CCCO)C(=O)[C@@H]4[C@@H]12` (stereo partly drawn), the composite z-score is -0.185. Turning to `C[N+](C)(C)CCCCCCNC(=O)[C@H]1C[C@H]2C(=O)N[C@@H](Cc3ccccc3)C(=O)N2[C@H]1c1ccc(O)cc1`, the composite z-score is -0.137. Take `COCCOC(=O)N1C(=O)[C@@]2(c3cc(C#CCCO)ccc31)[C@H](C(=O)Nc1nc3ccccc3s1)[C@H]1C(=O)O[C@H](c3ccccc3)[C@H](c3ccccc3)N1[C@@H]2c1ccccc1OCCO`: the composite z-score worked out at 0.297.

`COc1cc2c(cc1OC)CN(C(=O)[C@@H]1[C@H]3C(=O)O[C@H](c4ccccc4)[C@H](c4ccccc4)N3[C@H](c3ccc(OCCO)cc3)[C@@]13C(=O)Nc1ccc(C#CC4(O)CCCCCC4)cc13)CC2` came in with a composite z-score of -0.166.

`COc1cc(CO)cc(I)c1O[C@H]1C=C(C(=O)NCCO)C[C@@H](NCc2ccc(F)cc2)[C@@H]1O` came in with a composite z-score of -0.148. Compound `[N-]=[N+]=NCc1ccccc1C[C@@]1(C(=O)NCc2ccccc2)N=C(c2ccc(OCCCO)cc2)O[C@@H]1c1ccccc1N=[N+]=[N-]` came in with a composite z-score of -0.0527. `O=C(CS)NCCCCCNC(=O)[C@@H]1C[C@@H]2C(=O)N3CCC[C@H]3C(=O)N2[C@@H]1c1cccc(OCCO)c1` yielded a composite z-score of -0.258. `C=C(C)c1cc2c(c(CCCCCC)n1)[Si](C(C)C)(C(C)C)OC2` showed a composite z-score of -0.146.

`CCCCC(O)C1C=CC2C(=O)N(c3ccccc3)C(=O)C2N1Nc1ccc(C(C)C)cc1` (stereo not drawn) gave a composite z-score of -0.0073. `COCCOC(=O)N1C(=O)[C@@]2(c3cc(C#CC4=CCCCC4)ccc31)[C@H](c1ccc(OCCO)cc1)N1[C@H](c3ccccc3)[C@H](c3ccccc3)OC(=O)[C@H]1[C@@H]2C(=O)N1CCN(c2ncccn2)CC1`: the composite z-score is -0.158.

As to `C=C(COC)/C(=C/C[C@H](OC(C)=O)c1ccc(OCCO)cc1)c1cc(C(=O)OC)ccc1OC`, the composite z-score was -0.107.

In turn, `CC1CC/C=C\[C@H]2OC34C=CCN(c5ccc(Cl)cc5)C(=O)[C@H]3N(CCCCCO)C(=O)[C@]4(C)C2C(=O)O1` (stereo partly drawn) displayed a composite z-score of -0.117.

`CN1C(=O)C2C=CC(C(O)c3cccc(O)c3)N(Nc3ccccc3)C2C1=O` (stereo not drawn) showed a composite z-score of -0.14. Then `O=C1NC(=O)C2C1C=CC(C(O)c1c(F)cccc1Cl)N2Nc1ccc(Cl)cc1Cl` (stereo not drawn), with 0.232; and `COc1ccc([Si](C)(C)[C@@H]2[C@@H](CCO)O[C@]3(C(=O)N(Cc4ccc(N5CCCCC5=O)cc4)c4ccccc43)[C@H]2C)cc1`, with -0.0515. For `C=CCC(OC(C)=O)[C@@H]1[C@@H](N(Cc2cc3ccccc3o2)C(=O)c2ccc(C)cc2)c2cc(OCCCO)ccc2N1C(=O)Cc1ccc(OC)cc1` (stereo partly drawn), the composite z-score is -0.0811.

As to `CCOc1cc(C(O)C2C=CC3C(=O)N(C)C(=O)C3N2Nc2ccccc2)ccc1O` (stereo not drawn), the composite z-score stood at 0.0931. `O=C(CS)NCCCCCCNC(=O)[C@H]1C[C@H]2C(=O)N[C@@H](Cc3ccccc3)C(=O)N2[C@H]1c1ccc(O)cc1` yielded a composite z-score of -0.0924. `CC(c1ccccc1)C(O)C1C=CC2C(=O)N(c3ccccc3)C(=O)C2N1Nc1ccc([N+](=O)[O-])cc1` (stereo not drawn) gave a composite z-score of -0.0211. In turn, `COc1ccccc1CN1C(=O)c2ccccc2[C@@]2(Cc3ccccc3N(CC(F)(F)F)C2=O)[C@@H]1c1ccc(CO)cc1` registered a composite z-score of 0.156. In turn, `COC(=O)C(CC#Cc1ccc2c(c1)[C@]1(C(=O)N2)[C@H](C(=O)N2CCN(c3ncccn3)CC2)[C@H]2C(=O)O[C@H](c3ccccc3)[C@H](c3ccccc3)N2[C@@H]1c1ccc(OCCO)cc1)C(=O)OC` yielded a composite z-score of -0.0821.

`[N-]=[N+]=Nc1ccccc1[C@@H]1OC(c2ccc(OCCCO)cc2)=N[C@]1(Cc1ccccc1)C(=O)NCC(O)CO` (stereo partly drawn) returned a composite z-score of 0.178. The figure for `Cc1cc(C)c(C(O)C2C=CC3C(=O)NC(=O)C3N2Nc2ccc(Cl)cc2Cl)c(C)c1` (stereo not drawn) is -0.0125; for `COC(=O)c1c2oc(c1C(=O)OC)C(=O)N(Cc1ccccc1)Cc1cn(nn1)C[C@H](Cc1ccccc1)NC(=O)N[C@H](CO)CC2` it is -0.14. `C=CCNC(=O)[C@H]1[C@@H]2C(=O)O[C@@H](c3ccccc3)[C@@H](c3ccccc3)N2[C@@H](c2ccc(O)cc2)[C@]12C(=O)N(C(=O)OCCOC)c1ccccc12`: the composite z-score was found to be 0.0487.

Values taken from PubChem BioAssay.
